Experimental data as given in PubChem BioAssay (EPA / NIEHS).
Results filed as inconclusive are left out. Activity calls are given as the source filed them. How the source made its calls: active means hit-call score of the fitted dose curve at least 0.9, where 1 is the maximum; inconclusive means response in the unintended direction; inactive means score below 0.9.

Experiments:
[1] = molecular target: human Opioid Receptor Delta 1 (Opiate D1), OPRD1 (gene 4985) (UniProt P41143); assay: NVS_GPCR_hOpiate_D1: NovaScreen (NVS) G Protein-Coupled Receptor Assay for human Opioid Receptor Delta 1 (Opiate D1) (AID 2283280)
How it was run: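 Membrane preparations from CHO cells bearing the human receptor were incubated 1 h with test chemical, and bound radioligand was counted after filtration. Actives from 25 uM duplicate screening were retested in concentration-response.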

[2] = molecular target: human Orphanin, Opioid Related Nociceptin Receptor 1 (ORL1), OPRL1 (gene 4987) (UniProt P41146); assay: NVS_GPCR_hORL1: NovaScreen (NVS) G Protein-Coupled Receptor Assay for human Orphanin, Opioid Related Nociceptin Receptor 1 (ORL1) (AID 2283283)
How it was run: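 Cell-free binding using HEK293-derived receptor protein: radioligand displacement measured by filter scintillation 1 hour after dosing. Primary testing at 25 uM in duplicate, followed by singleton concentration series up to 50 uM; DMSO served as negative control.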

[3] = system: rabbit Platelet Activating Factor Receptor (PAF), gene 100354046; assay: NVS_GPCR_rabPAF: NovaScreen (NVS) G Protein-Coupled Receptor Assay for rabbit Platelet Activating Factor Receptor (PAF) (AID 2283287)
How it was run: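 Rabbit platelet membrane preparation; radioligand displacement read by filter-based scintillation counting 1 h after dosing, loss of signal versus DMSO. Primary screen in duplicate at 25 uM, actives followed up in concentration series.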

[4] = molecular target: guinea pig Bradykinin Receptor B2 (BK2), BDKRB2 (gene 100135486) (UniProt O70526); assay: NVS_GPCR_gBK2: NovaScreen (NVS) G Protein-Coupled Receptor Assay for guinea pig Bradykinin Receptor B2 (BK2) (AID 2283292)
How it was run: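 Guinea pig ileum membrane preparation incubated 1 h with radioligand and test chemical; bound counts measured after filtration. Primary duplicate screening at 25 uM, then singleton concentration series with a 50 uM top dose; DMSO as baseline.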

[5] = molecular target: rat Serotonin, 5-Hydroxytryptamine Receptor 1 (5HT1), Non-Selective Binding, Htr1a (gene 24473) (UniProt P19327); assay: NVS_GPCR_r5HT1_NonSelective: NovaScreen (NVS) G Protein-Coupled Receptor Assay for rat Serotonin, 5-Hydroxytryptamine Receptor 1 (5HT1), Non-Selective Binding (AID 2283286)
How it was run: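 Binding of a radioligand to rat cortex membranes is read by filtration and scintillation counting after 1 h. Compounds were screened at 25 uM in duplicate. Actives were then titrated to a top of 50 uM. DMSO is the baseline.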

[6] = molecular target: rat Adrenergic, Alpha 1, Non-selective Receptor (Adra1), Adra1a (gene 29412) (UniProt P43140); assay: NVS_GPCR_rAdra1_NonSelective: NovaScreen (NVS) G Protein-Coupled Receptor Assay for rat Adrenergic, Alpha 1, Non-selective Receptor (Adra1) (AID 2283289)
Method: NVS_GPCR_rAdra1_NonSelective is a biochemical, single-readout assay that uses extracted gene-proteins from Rat forebrain membranes in a tissue-based cell-free assay. Measurements were taken 1 hour after chemical dosing in a 48-well plate.NVS_GPCR_rAdra1_NonSelective is one of one assay component(s) measured or calculated from the NVS_GPCR_rAdra1_NonSelective assay. It is designed to make measurements of radioligand binding, a form of binding reporter, as detected with scintillation counting signals by Filter-based radiodetection technology.Data from the assay component NVS_GPCR_rAdra1_NonSelective was analyzed into 1 assay endpoint. This assay endpoint, NVS_GPCR_rAdra1_NonSelective, was analyzed in the positive analysis fitting direction relative to DMSO as the negative control and baseline of activity. Using a type of binding reporter, loss-of-signal activity can be used to understand changes in the binding as they relate to the gene Adra1a. Furthermore, this assay endpoint can be referred to as a primary readout, because the performed assay has only produced 1 assay endpoint. To generalize the intended target to other relatable targets, this assay endpoint is annotated to the gpcr intended target family, where the subfamily is rhodopsin-like receptor. […]

[7] = molecular target: guinea pig Serotonin, 5-Hydroxytryptamine Receptor 4 (5HT4), HTR4 (gene 100135548) (UniProt O70528); assay: NVS_GPCR_g5HT4: NovaScreen (NVS) G Protein-Coupled Receptor Assay for guinea pig Serotonin, 5-Hydroxytryptamine Receptor 4 (5HT4) (AID 2283294)
How it was run: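 Compounds first screened in duplicate at 25 uM, actives followed up in concentration series. Binding measured as displacement of specific radioligand from guinea pig striatal membranes, 1 h, filter-based scintillation read-out versus DMSO baseline.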

[8] = molecular target: rat Serotonin, 5-Hydroxytryptamine Receptor (5HT), Non-Selective Binding, Htr1a (gene 24473) (UniProt P19327); assay: NVS_GPCR_r5HT_NonSelective: NovaScreen (NVS) G Protein-Coupled Receptor Assay for rat Serotonin, 5-Hydroxytryptamine Receptor (5HT), Non-Selective Binding (AID 2283295)
How it was run: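 Rat cortex membrane preparation incubated 1 h with radioligand and test chemical; bound radioactivity counted after filtration. Screening began in duplicate at 25 uM with concentration-series follow-up; fitting relative to DMSO.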

Sequence of human Opioid Receptor Delta 1 (Opiate D1), OPRD1 (gene 4985) (P41143 whole entry, looked up): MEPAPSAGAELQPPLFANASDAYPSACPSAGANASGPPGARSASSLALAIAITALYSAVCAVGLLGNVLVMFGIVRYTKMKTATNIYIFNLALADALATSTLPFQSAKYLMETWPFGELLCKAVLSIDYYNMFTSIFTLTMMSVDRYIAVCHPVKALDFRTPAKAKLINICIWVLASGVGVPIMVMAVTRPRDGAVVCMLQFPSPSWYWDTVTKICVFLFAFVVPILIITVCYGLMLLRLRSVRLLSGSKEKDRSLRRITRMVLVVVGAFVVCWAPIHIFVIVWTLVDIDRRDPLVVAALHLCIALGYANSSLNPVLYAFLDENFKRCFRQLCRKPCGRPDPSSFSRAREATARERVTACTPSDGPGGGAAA
Sequence of guinea pig Bradykinin Receptor B2 (BK2), BDKRB2 (gene 100135486) (O70526 whole entry, looked up): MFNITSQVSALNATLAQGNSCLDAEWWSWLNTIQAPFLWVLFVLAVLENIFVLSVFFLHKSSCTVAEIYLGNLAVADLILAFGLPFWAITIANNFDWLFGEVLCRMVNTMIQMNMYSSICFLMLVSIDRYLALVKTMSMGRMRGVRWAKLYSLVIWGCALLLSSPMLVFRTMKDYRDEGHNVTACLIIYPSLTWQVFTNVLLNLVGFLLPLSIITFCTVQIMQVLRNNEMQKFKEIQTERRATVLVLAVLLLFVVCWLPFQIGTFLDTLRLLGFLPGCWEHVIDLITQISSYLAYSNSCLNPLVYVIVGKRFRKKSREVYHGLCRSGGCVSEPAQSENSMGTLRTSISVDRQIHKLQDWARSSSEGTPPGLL
Sequence of human Orphanin, Opioid Related Nociceptin Receptor 1 (ORL1), OPRL1 (gene 4987) (P41146 whole entry, looked up): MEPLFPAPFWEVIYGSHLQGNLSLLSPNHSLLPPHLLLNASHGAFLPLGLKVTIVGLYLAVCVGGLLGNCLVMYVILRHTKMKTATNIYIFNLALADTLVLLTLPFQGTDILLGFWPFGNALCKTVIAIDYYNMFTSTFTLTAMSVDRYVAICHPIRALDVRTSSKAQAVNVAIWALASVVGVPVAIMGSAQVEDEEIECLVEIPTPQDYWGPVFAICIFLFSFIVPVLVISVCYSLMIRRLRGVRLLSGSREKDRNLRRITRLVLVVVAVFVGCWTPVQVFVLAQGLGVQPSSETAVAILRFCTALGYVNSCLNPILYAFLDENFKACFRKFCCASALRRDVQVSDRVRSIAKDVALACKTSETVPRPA
Sequence of guinea pig Serotonin, 5-Hydroxytryptamine Receptor 4 (5HT4), HTR4 (gene 100135548) (O70528 whole entry, looked up): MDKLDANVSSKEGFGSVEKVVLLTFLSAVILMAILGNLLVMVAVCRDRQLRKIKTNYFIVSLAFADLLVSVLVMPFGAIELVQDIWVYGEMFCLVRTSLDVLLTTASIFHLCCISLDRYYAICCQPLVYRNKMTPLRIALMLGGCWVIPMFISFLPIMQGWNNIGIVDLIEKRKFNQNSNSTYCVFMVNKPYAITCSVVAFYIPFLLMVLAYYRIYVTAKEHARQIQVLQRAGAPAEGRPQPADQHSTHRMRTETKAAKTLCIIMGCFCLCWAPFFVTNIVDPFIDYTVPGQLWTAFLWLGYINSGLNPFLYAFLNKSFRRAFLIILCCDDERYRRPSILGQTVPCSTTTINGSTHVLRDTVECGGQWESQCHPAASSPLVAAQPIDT
Sequence of rat Adrenergic, Alpha 1, Non-selective Receptor (Adra1), Adra1a (gene 29412) (P43140 whole entry, looked up): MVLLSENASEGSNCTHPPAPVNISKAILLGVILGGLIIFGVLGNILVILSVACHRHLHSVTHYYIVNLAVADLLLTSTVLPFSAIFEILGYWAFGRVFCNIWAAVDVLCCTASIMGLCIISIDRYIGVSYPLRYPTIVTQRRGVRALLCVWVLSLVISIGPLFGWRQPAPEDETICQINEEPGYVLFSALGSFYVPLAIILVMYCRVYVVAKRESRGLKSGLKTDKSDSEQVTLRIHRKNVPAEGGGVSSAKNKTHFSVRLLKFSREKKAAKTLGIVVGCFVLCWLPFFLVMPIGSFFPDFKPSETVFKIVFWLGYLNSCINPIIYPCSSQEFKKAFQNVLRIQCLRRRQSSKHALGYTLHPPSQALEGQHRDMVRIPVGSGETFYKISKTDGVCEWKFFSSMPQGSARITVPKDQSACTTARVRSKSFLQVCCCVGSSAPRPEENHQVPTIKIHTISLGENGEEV
Sequence of rat Serotonin, 5-Hydroxytryptamine Receptor 1 (5HT1), Non-Selective Binding, Htr1a (gene 24473) (P19327 whole entry, looked up): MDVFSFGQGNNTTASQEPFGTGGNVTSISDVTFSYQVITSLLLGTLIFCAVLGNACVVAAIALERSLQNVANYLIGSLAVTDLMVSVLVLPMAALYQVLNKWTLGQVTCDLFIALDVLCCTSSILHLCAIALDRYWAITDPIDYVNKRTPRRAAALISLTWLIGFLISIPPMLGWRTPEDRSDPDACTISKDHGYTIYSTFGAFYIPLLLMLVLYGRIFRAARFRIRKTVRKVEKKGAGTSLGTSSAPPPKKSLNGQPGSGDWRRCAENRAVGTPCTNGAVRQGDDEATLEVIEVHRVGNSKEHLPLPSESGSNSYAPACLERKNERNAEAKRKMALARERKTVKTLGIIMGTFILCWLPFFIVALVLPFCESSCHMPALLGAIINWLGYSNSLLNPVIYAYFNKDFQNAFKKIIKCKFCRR
Sequence of rat Serotonin, 5-Hydroxytryptamine Receptor (5HT), Non-Selective Binding, Htr1a (gene 24473) (P19327 whole entry, looked up): as above

`CC/C(=C(\c1ccccc1)c1ccc(OCCN(C)C)cc1)c1ccccc1` was tested, and the outcome [1] was “inactive”, the AC50 [2] was 9.83 µM (active) and the outcome [3] was “inactive”. The outcome [4] was “inactive”.
In the case of `O=C(c1ccc(OCCN2CCCCC2)cc1)c1c(-c2ccc(O)cc2)sc2cc(O)ccc12`, the AC50 [1] is reported as 5.28 µM (active), the AC50 [2] is reported as 0.982 µM (active) and the AC50 [5] is reported as 18.5 µM (active). For the same compound, the AC50 [3] was 12.1 µM (active), the AC50 [6] was 1.49 µM (active) and the outcome [4] was “inactive”. For the same compound, the AC50 [7] was 4.36 µM (active) and the AC50 [8] was 5.24 µM (active).
`C#C[C@]1(O)CC[C@H]2[C@@H]3CCc4cc(O)ccc4[C@H]3CC[C@@]21C` was tested, and the AC50 [7] was 2.64 µM (active).
